Screens deposited in PubChem by National Center for Advancing Translational Sciences (NCATS).
The list is not random: actives were taken first. Their share in the collection is about 21%.
VP16 counter: VP16 counterscreen qHTS for inhibitors of ROR gamma transcriptional activity; AID 2546, 2010; Potency, µM (top dose mostly 53.6 µM), actives largely listed as inhibitors; Drosophila S2 Gal4-VP16 UAS-luciferase, luminescence, 20 h; 310,000 tested, 3.5% active;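 also: Gal4-VP16 expression switched on by copper sulfate through the metallothionein promoter; nearly all actives have a fitted effect of over 50% in size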
RORg inh: qHTS for inhibitors of ROR gamma transcriptional activity; Potency, µM (titrated, usually from 53.6 µM), actives largely listed as inhibitors; AID 2551, 2010; 310,000 tested, 5.4% active; Drosophila S2 Gal4-RORgamma UAS-luciferase reporter, 20 h; also: nearly all actives have a fitted effect of over 60% in size
Target sequence (P51450 whole entry, looked up, the tested form may be a part): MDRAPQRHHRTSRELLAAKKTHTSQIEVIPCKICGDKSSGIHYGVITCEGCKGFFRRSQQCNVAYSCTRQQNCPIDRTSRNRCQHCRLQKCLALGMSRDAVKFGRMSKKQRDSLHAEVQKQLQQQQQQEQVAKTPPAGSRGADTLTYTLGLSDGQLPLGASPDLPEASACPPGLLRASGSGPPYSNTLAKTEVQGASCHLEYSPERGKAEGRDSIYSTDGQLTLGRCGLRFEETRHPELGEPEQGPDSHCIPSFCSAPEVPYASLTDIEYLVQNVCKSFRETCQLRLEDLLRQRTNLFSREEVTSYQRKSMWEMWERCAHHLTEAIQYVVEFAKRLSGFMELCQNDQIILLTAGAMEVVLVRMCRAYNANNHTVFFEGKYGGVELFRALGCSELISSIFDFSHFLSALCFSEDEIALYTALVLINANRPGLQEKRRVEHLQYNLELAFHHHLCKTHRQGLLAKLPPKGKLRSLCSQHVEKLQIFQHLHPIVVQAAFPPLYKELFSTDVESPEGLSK
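Drosophila S2 cells stably expressing Gal4-DBD/mouse RORγ fusion under metallothionein promoter plus UAS-luciferase; compound 1 h, then 700 uM CuSO4 induction for 20 h at ambient temperature; inhibition read as reduced luminescence.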
DT40 TDP1 CPT: qHTS for Inhibitors of human tyrosyl-DNA phosphodiesterase 1 (TDP1): qHTS in cells in presence of CPT; 420,000 tested, 12% active; AID 686979, 2013; Potency, µM (top dose mostly 46.2 µM), usual class: inhibitors; chicken DT40 Tdp1-/-;hTDP1 cells + 20 nM CPT, ATP luminescence, 48 h; also: nearly all actives have a fitted effect of over 55% in size
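Cell growth measured by CellTiter-Glo luminescence after a minimum 48 h, 37 C compound exposure with 20 nM CPT in Tdp1-knockout DT40 cells stably expressing hTDP1, seeded 400/well; qHTS titration format.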
IL-1B inflam inh: qHTS for Inhibitors of Inflammasome Signaling: IL-1-beta AlphaLISA Primary Screen. THP-1 LPS/ATP IL-1B secretion, AlphaLISA, 16 h; hits give low values. activity change, % at 57.5 µM. AID 743279, 2014. 360,000 tested, 4.7% active; in the data active = activity change below about -50%; inconclusive = mostly about -30% to -49%
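THP-1 cells pretreated 1 hr with compounds (up to 57.5 uM final), then stimulated with LPS (250 ng/mL final) plus ATP (1.25 mM final); secreted IL-1B measured by AlphaLISA after 16 hr, decreased signal indicating inhibition.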
ELG1 repair inh: qHTS screen for small molecules that inhibit ELG1-dependent DNA repair in human embryonic kidney (HEK293T) cells expressing luciferase-tagged ELG1. 330,000 tested, 2.3% active. Potency, µM (titrated, usually from 46.1 µM), hits mostly inhibitors. AID 504467, 2011. HEK293T ELG1-luciferase reporter, luminescence, 16 h; DNA damage induced by 5-fluorouridine; also: nearly all actives have a fitted effect of over 55% in size
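Quantitative HTS, concentration-response format. 2,000 cells/well co-treated with 5-fluorouridine and compound, 16 hr in 5% CO2 at 37 °C; ONE-Glo luminescence read after 30 min.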
DT40 TDP1 no CPT: qHTS for Inhibitors of human tyrosyl-DNA phosphodiesterase 1 (TDP1): qHTS in cells in absence of CPT; DT40 Tdp1-/- hTDP1 cells, no CPT, ATP luminescence, 48 h; Potency, µM (titrated, usually from 46.2 µM), most hits filed as inhibitors; 420,000 tested, 15% active; AID 686978, 2013; also: nearly all actives have a fitted effect of over 55% in size
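Growth of hTDP1-complemented DT40 Tdp1-knockout cells is measured by ATP luminescence after at least 48 hr compound exposure at 37 °C, with DMSO substituting for the 20 nM CPT used in the parallel screen.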
Numbers stand for hits; ! = a repeat was not active; [ ] = another dose, or the depositor's remark. Unless noted, calls follow the shape of the dose curve; as a rule, active = well fitted curve in the direction sought with a large enough effect; inconclusive = small, poorly fitted or top-dose-only effect, or another doubt; inactive = no such curve, though single readings can be large; an effect the other way counts as inactive or inconclusive.

Screening CC(C)c1ccc(C2(C)NC(=O)N(CC(=O)NC3CCCC(C)C3C)C2=O)cc1 (stereo unspecified) returned DT40 TDP1 CPT inconclusive, IL-1B inflam inh inconclusive, ELG1 repair inh inactive and DT40 TDP1 no CPT 21µM.
CCCCCCC(=O)N1CCC(c2nc3c(nnn3Cc3ccccc3Cl)c(=O)[nH]2)CC1 was read as VP16 counter 16µM, RORg inh 7.1µM, DT40 TDP1 CPT 18µM, IL-1B inflam inh inactive, ELG1 repair inh inconclusive and DT40 TDP1 no CPT inconclusive.
CN(CC(=O)Nc1ccc(Cl)c(C(F)(F)F)c1)C(=O)CC1Sc2ccccc2NC1=O (stereo unspecified) was read as VP16 counter inconclusive, RORg inh inconclusive, DT40 TDP1 CPT 13µM, IL-1B inflam inh inconclusive, ELG1 repair inh inactive and DT40 TDP1 no CPT 13µM.
`COc1cc(NC(=O)Cc2cccs2)c(C(=O)O)cc1OC` gave VP16 counter inactive, RORg inh inactive, DT40 TDP1 CPT inactive, IL-1B inflam inh inactive, ELG1 repair inh inactive and DT40 TDP1 no CPT inactive.
`Cc1cn(C)c(CC(=O)Nc2cccc(C#N)c2)c1C(=O)O` gave DT40 TDP1 CPT inactive and DT40 TDP1 no CPT inactive.
`O=C(/C=C/c1ccccc1)Nc1cc(-c2nc3ccccc3o2)ccc1Cl` gave DT40 TDP1 CPT inconclusive and DT40 TDP1 no CPT inactive.
For CCN(C(=O)c1cc2c(=O)oc3ccccc3c2s1)c1cccc(C(F)(F)F)c1 the results were DT40 TDP1 CPT inactive and DT40 TDP1 no CPT inactive.
Screening Cc1ccc(NS(=O)(=O)c2ccc(-n3cccn3)cc2)c(C)c1 returned VP16 counter inactive, RORg inh inactive, DT40 TDP1 CPT 18µM, IL-1B inflam inh inactive, ELG1 repair inh inactive and DT40 TDP1 no CPT inconclusive.
Screening Cc1cc(CNC(=O)c2cc(COc3ccc(F)c(F)c3)on2)nn1C returned VP16 counter inactive, RORg inh inactive, DT40 TDP1 CPT 15µM, IL-1B inflam inh inactive, ELG1 repair inh inconclusive and DT40 TDP1 no CPT inconclusive.
`c1ccc(-c2ccc3[nH]ccc3c2)cc1` gave DT40 TDP1 CPT inconclusive, IL-1B inflam inh inactive, ELG1 repair inh inconclusive and DT40 TDP1 no CPT inconclusive.
`Cc1ccccc1C(=O)O/N=C(\N)c1ccc([N+](=O)[O-])cc1` gave VP16 counter inconclusive, RORg inh inactive, DT40 TDP1 CPT inactive, IL-1B inflam inh inactive, ELG1 repair inh inconclusive and DT40 TDP1 no CPT inactive.
Screening Cc1ccc(NC(=O)c2c(C)nc3sc(C(=O)Nc4ccc(F)cc4)c(N)c3c2-c2ccc(C)o2)c(C)c1 returned DT40 TDP1 CPT inconclusive and DT40 TDP1 no CPT 18µM.
`CN(CC(=O)Nc1ccc(N2CCOCC2)cc1)Cc1c(O)ccc2ccccc12` gave VP16 counter inactive, RORg inh 1.8µM, DT40 TDP1 CPT inactive, IL-1B inflam inh inactive, ELG1 repair inh inactive and DT40 TDP1 no CPT inactive.
Cc1ccc(Cl)cc1N1CCN(C(=O)Cc2c(C(=O)O)c(C)cn2C)CC1 was read as DT40 TDP1 CPT inconclusive and DT40 TDP1 no CPT inactive.
For Cn1c(CC(=O)NNC(=O)c2ccc(F)cc2Cl)nc2ccccc21 the results were DT40 TDP1 CPT 16µM, IL-1B inflam inh inactive, ELG1 repair inh inactive and DT40 TDP1 no CPT inconclusive.
Cc1[nH]c2ccccc2c1CN1CCC(CO)(Cc2ccccc2)CC1 was read as VP16 counter inactive, RORg inh inactive, DT40 TDP1 CPT 13µM, IL-1B inflam inh inactive, ELG1 repair inh inactive and DT40 TDP1 no CPT inconclusive.
`COc1ccc(NC(=O)CN2CCN(CC(=O)Nc3ccccc3Cl)CC2)cc1` gave VP16 counter inactive, RORg inh inactive, DT40 TDP1 CPT inconclusive, IL-1B inflam inh inactive, ELG1 repair inh inconclusive and DT40 TDP1 no CPT inconclusive.
Screening COc1ccc([C@]23Cc4cc(OC)c(OC)cc4C(O2)C2=C(CCCC2=O)O3)cc1 returned VP16 counter inactive[10 µM] and RORg inh inactive[10 µM].
CC(C(c1ccc2c(c1)OCO2)c1c(N)n(C)c(=O)n(C)c1=O)[N+](=O)[O-] (stereo unspecified) was read as DT40 TDP1 CPT inconclusive, IL-1B inflam inh inactive and DT40 TDP1 no CPT 16µM.
Screening Cc1ccccc1C(=O)Nc1ccnn1C1CCN(Cc2cccnc2)CC1 returned VP16 counter inactive, RORg inh inactive, DT40 TDP1 CPT inactive, IL-1B inflam inh inactive, ELG1 repair inh inactive and DT40 TDP1 no CPT inactive.
`CCOCCCn1c(=S)[nH]c2cc(C(=O)N3CCN(c4ccccc4)CC3)ccc2c1=O` gave VP16 counter inconclusive, RORg inh 12.6µM, DT40 TDP1 CPT inconclusive, IL-1B inflam inh inactive, ELG1 repair inh inactive and DT40 TDP1 no CPT inactive.
`CC(CNC(=O)c1csc2c1CCCCC2)c1ccccc1` (stereo unspecified) gave DT40 TDP1 CPT 20.6µM and DT40 TDP1 no CPT 16.4µM.
`O=S(=O)(c1ccc(S(=O)(=O)N2CCN(C/C=C/c3ccccc3)CC2)cc1)N1CCCC1` gave VP16 counter inactive, RORg inh inactive, DT40 TDP1 CPT inconclusive, IL-1B inflam inh inactive, ELG1 repair inh inactive and DT40 TDP1 no CPT 12µM.
`Cc1ccc2c(c1)N(C(=O)N1CCC(C(=O)NCc3ccccc3C)CC1)CC(C)O2` (stereo unspecified) gave DT40 TDP1 CPT 21µM and DT40 TDP1 no CPT 16µM.
Screening O=C(CSc1cccc[n+]1[O-])NC1CCCCC1 returned DT40 TDP1 CPT inactive, IL-1B inflam inh inactive, ELG1 repair inh inactive and DT40 TDP1 no CPT inactive.
CC1(C(=O)NCc2ccco2)Cc2c(-c3ccccc3)ccnc2O1 (stereo unspecified) was read as DT40 TDP1 CPT 2.59µM, IL-1B inflam inh inactive and DT40 TDP1 no CPT 2.31µM.
Screening CCc1nc(C#N)c(N2CCCCC2)o1 returned VP16 counter inactive, RORg inh inactive, DT40 TDP1 CPT inactive, IL-1B inflam inh inactive, ELG1 repair inh inactive and DT40 TDP1 no CPT inactive.
`CC(C)(C)c1ccc(OCCCN2CCCC2)cc1` gave VP16 counter inactive, RORg inh inactive, DT40 TDP1 CPT inconclusive, IL-1B inflam inh inactive, ELG1 repair inh inactive and DT40 TDP1 no CPT 13µM.
